About 3,800 (1.2%) of roughly 330,000 compounds were called active. Cut-off read from the data, not from the text of the source: active = inhibition above about 15%; inconclusive = no clear call, values can overlap the other calls; inactive = below that. The entries come from a sample that favours actives as a whole.
Molecular target: NAD-dependent protein deacylase sirtuin-5, mitochondrial (Homo sapiens) (UniProt Q9NXA8)
Assay: blockers of sirtuin-5 deacylase activity – biochemical, fluorescence imaging, single point, set 5, primary screen (AID 652115)
Details: Purified SirT5, succinyl-peptide AMC, trypsin-coupled fluorescence; at 15 µM; active compounds read high

NAD-dependent protein deacylase sirtuin-5, mitochondrial (Homo sapiens), sequence (Q9NXA8 whole entry, looked up): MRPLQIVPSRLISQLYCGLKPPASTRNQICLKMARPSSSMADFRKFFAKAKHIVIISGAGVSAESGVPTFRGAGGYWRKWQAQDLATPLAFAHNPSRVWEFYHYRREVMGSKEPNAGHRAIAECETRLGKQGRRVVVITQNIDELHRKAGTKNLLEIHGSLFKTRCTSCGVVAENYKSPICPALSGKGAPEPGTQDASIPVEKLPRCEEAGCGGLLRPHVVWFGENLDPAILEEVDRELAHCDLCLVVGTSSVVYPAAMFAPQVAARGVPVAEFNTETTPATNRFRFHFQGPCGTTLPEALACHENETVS

inhibition, inactive:
CN1C(=O)c2cc(NC(=O)c3cscn3)ccc2OC[C@@H]2O[C@H](CC(=O)N3CCCCC3)CC[C@H]21 10.6%, COc1ccc2c3c([nH]c2c1)[C@H](CO)N(Cc1nccs1)CC31CCN(Cc2ccncc2)CC1 1.68%, O=C(Nc1cc(Cl)cc(Cl)c1)N[C@@H]1CC[C@H](CCNS(=O)(=O)c2cccc(F)c2)O[C@H]1CO 2.03%, CC(C)NC(=O)N(C)C[C@@H]1Oc2c(NC(=O)c3cnccn3)cccc2C(=O)N([C@@H](C)CO)C[C@@H]1C -2.42%, CCC(=O)N1CC(=O)N2[C@H](CO)[C@@H](c3ccc(-c4ccc(C(=O)N(C)C)cc4)cc3)[C@H]2C1 -3.02%, C[C@@H]1CN([C@@H](C)CO)S(=O)(=O)c2ccc(/C=C/c3ccccc3)cc2O[C@H]1CN(C)Cc1ccccc1 -1.92%, C[C@@H]1CN([C@@H](C)CO)S(=O)(=O)c2ccc(C#CCC3CCCC3)cc2O[C@@H]1CN(C)C 2.36%, C/C=C/c1cnc2c(c1)C(=O)N([C@@H](C)CO)C[C@@H](C)[C@H](CN(C)Cc1cncnc1)O2 -2.68%, COCC#Cc1cnc2c(c1)C(=O)N([C@@H](C)CO)C[C@@H](C)[C@@H](CN(C)S(=O)(=O)c1cccc(OC)c1)O2 -3.81%, COCC(=O)N(C)C[C@@H]1Oc2cc(C#Cc3cccnc3)ccc2S(=O)(=O)N([C@H](C)CO)C[C@H]1C -3.01%, Nc1nc2c(ncn2[C@@H]2O[C@H](CNS(=O)(=O)N3CCc4ccccc4C3)[C@@H](O)[C@H]2O)c(=O)[nH]1 2.78%, C[C@@H]1CN([C@H](C)CO)C(=O)c2cccc(NS(=O)(=O)c3ccc(Cl)cc3)c2O[C@H]1CN(C)Cc1ccc(C(F)(F)F)cc1 2.17%, COc1ccc2c3c(n(C)c2c1)[C@@H](CO)N(C(=O)CN1CCOCC1)CC31CCN(C(=O)C2CC2)CC1 -4.96%, C[C@@H]1CCCCO[C@@H](CN(C)C(=O)Nc2ccc(C(F)(F)F)cc2)[C@H](C)CN([C@@H](C)CO)C(=O)c2cc(N(C)C)ccc2O1 2.03%, O=C(C[C@H]1C=C[C@H](NC(=O)Cc2ccccn2)[C@@H](CO)O1)NCCc1ccccc1 6.76%, O=C(NCCc1ccc(F)cc1)c1n[nH]c2ccccc12 9.38%, C[C@@H]1CN([C@H](C)CO)S(=O)(=O)c2ccc(C3=CCCC3)cc2O[C@H]1CN(C)C(=O)Nc1ccc2c(c1)OCO2 7.25%, C[C@H](O)C#Cc1cnc2c(c1)C(=O)N([C@@H](C)CO)C[C@H](C)[C@@H](CN(C)C(=O)c1ccccc1)O2 -1.59%, N#C[C@H]1[C@H](c2ccc(-c3cccc(F)c3)cc2)[C@@H](CO)N1C(=O)NC1CCCC1 3.71%, Cc1noc(C)c1NC(=O)N[C@@H]1CC[C@H](CC(=O)Nc2ccccc2)O[C@H]1CO 5.15%, CCN(CC)c1ncnc2c1ncn2[C@H]1CN(Cc2cccs2)C[C@@H](CO)O1 0.751%, O=C(NCCCc1ccccc1)C1CCC(=O)N(CCc2ccc(Cl)cc2)C1 (centres undefined) -3.16%, Cc1cc(C)cc(C(=O)NC2C(=O)N3C(C(=O)O)=C(CSc4nnc(C)s4)CSC23)c1 (centres undefined) -0.622%, CC(C)NC(=O)Nc1ccc2c(c1)C(=O)N([C@@H](C)CO)C[C@H](C)[C@H](CN(C)S(=O)(=O)c1ccc(Cl)cc1)OCCCC[C@H](C)O2 4.57%, CCc1nnc(NS(=O)(=O)c2ccc(NC(=O)c3cccc(OC(F)(F)C(F)F)c3)cc2)s1 -3.94%, COC(=O)COc1cccc2c(=O)n(CC(=O)NCc3ccccc3)ccc12 -3.93%, Cc1ccccc1S(=O)(=O)N[C@@H]1CC[C@H](CCn2cc(-c3ccc(F)cc3)nn2)O[C@@H]1CO -4.75%, C[C@H](CO)N1C[C@H](C)[C@@H](CN(C)C)Oc2ncc(-c3cccc(F)c3)cc2C1=O -1.97%, C[C@H]1CN([C@@H](C)CO)C(=O)c2cc(NC(=O)Nc3ccc4c(c3)OCO4)ccc2O[C@@H]1CN(C)CC1CCCCC1 6.87%, COc1cccc(-c2ccc3n(c2=O)C[C@@H]2[C@@H](CO)[C@H](C(=O)N4CCCCC4)N[C@H]32)c1 -26.1%, COc1ccccc1OCC(=O)O/N=C(\N)c1ccccn1 0.993%, C=C(C)COc1ccc(-c2nc(N)ncc2-c2ccccc2OC)c(O)c1 -0.166%, COc1cccc(-c2cnc3c(c2)C(=O)N([C@H](C)CO)C[C@H](C)[C@@H](CN(C)Cc2ccc(C(=O)O)cc2)O3)c1 -2.74%, Clc1ccc(Nc2ccc3ccccc3n2)cc1 -0.101%, C[C@H](CO)N1C[C@H](C)[C@@H](CN(C)C(=O)c2ccncc2)Oc2cc(/C=C/c3ccccc3)ccc2S1(=O)=O 0.659%, CN(C)CC(=O)Nc1ccc2c(c1)[C@@H]1C[C@H](CC(=O)NCc3ccc(Cl)cc3)O[C@@H](CO)[C@@H]1O2 4.86%, Cc1ccc(-c2cnc3c(c2)C(=O)N([C@@H](C)CO)C[C@H](C)[C@H](CN(C)C(=O)c2cccnc2)O3)cc1 1.09%, CN(C)C(=O)c1ccc(-c2ccccc2[C@@H]2[C@@H](C#N)N(C(=O)C3CCCC3)[C@H]2CO)cc1 -3.26%, N#Cc1c(C(F)(F)F)cc(-c2cccs2)nc1N1CCCCC1 5.73%, COc1cccc(C(=O)Nc2ccc3c(c2)C(=O)N(C)[C@@H]2CC[C@H](CC(=O)NCCCN4CCOCC4)O[C@H]2CO3)c1 1.19%

inhibition, active:
C=CCC1=C/C(=C\c2c(N)n3nc(CC(=O)N4CCOCC4)sc3nc2=O)C=C(OC)C1=O 31.6%, COc1ccc(S(=O)(=O)N(C)C[C@H]2OCCCC[C@H](C)Oc3ccc(NS(=O)(=O)c4ccc(F)cc4)cc3C(=O)N([C@@H](C)CO)C[C@@H]2C)cc1 20.4%, O=C(Nc1ccncc1)c1ccc(Cl)c([N+](=O)[O-])c1 31.2%, Cc1nnc(NC(=O)c2ccc3nccnc3c2)s1 16.3%, O=C(O)C(c1ccccc1)N1C(=O)/C(=C\c2ccc(-c3cccc(Cl)c3)o2)SC1=S (centres undefined) 43.9%, Cc1noc(C)c1S(=O)(=O)N(C)C[C@H]1Oc2ccc(NC(=O)C3CC3)cc2C(=O)N([C@H](C)CO)C[C@@H]1C 20.9%, CCCCNC(=O)C[C@@H]1C[C@@]2(C(=O)OC)CC(C)(C)CC=C2N(Cc2ccco2)C1=O 21.7%, O=S1(=O)CC(N2CCN(CCO)CC2)CN1Cc1cn(Cc2ccc(Cl)cc2)nn1 (centres undefined) 32.8%, CCc1nnc(NS(=O)(=O)c2ccc(NC(=S)NC(=O)c3cccs3)cc2)s1 19.1%

From PubChem BioAssay AID652115 (Broad Institute, 2013)
